# Assay outcomes from PubChem BioAssay.
# F508del corr: CFTR F508del correction in bronchial cells | CFBE cells, YFP halide quenching; stimulated with forskolin plus potentiator P3; % fluorescence drop versus neutral controls | activity (quench increase), % at 7.58 µM | 0.36% of 350,000 active;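 active = mean added fluorescence quench of at least 8% versus neutral control, with both replicates also reaching 8%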;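 note: cells transiently co-express mutant CFTR-F508del with the halide-sensitive YFP; corrector assay measuring rescue of mutant channel to the surface after 24 h compound exposure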
# GAA850 FXN act: increases GAA850 frataxin promoter reporter activity. 0.56% of 360,000 active. HEK293 lucGAA850 FXN promoter luciferase reporter, 24 h; percent of 10 µM SAHA response. activation, % at 6 µM. AID 540364;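 active = activation above the average of all compounds screened plus 3 SD, cutoff fixed separately per campaign, cut at about 7.5% in these data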;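 note: 0% = DMSO wells and 100% = 10 µM SAHA wells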
# PAX8 inh HTS: lowers PAX8-driven luciferase in RMG-I cells; RMG-I TPO-luciferase reporter, SteadyGlo, 24 h; inhibition, % at 12.6 µM; 1.2% of 360,000 active; AID 652154;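 active = mean replicate inhibition at least 60% with every replicate also reaching 60%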;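 note: luciferase light reporting Pax8 driven TPO promoter activity; plate controls were median of neutral control wells for no effect and mitoxantrone controls for full effect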
# HIV Env fusion: HIV envelope-mediated fusion inhibition | HeLa-JRFL Env/CEM21 cell fusion, luciferase | inhibition, % at 12.3 µM | 1.1% of 360,000 active;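 active = mean replicate inhibition score of at least 50 and every replicate individually at or above 50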;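 note: 0% = plate neutral controls and 100% = maraviroc near 300 nM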
# EWS-Fli inh: inhibitors of EWS/Fli oncoprotein transcriptional activity. 0.67% of 350,000 active. inhibition, % at 12.6 µM. A673 NR0B1-luciferase reporter, viability-normalised. AID 651661;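 active = mean inhibition of at least 50% after viability correction, with every replicate also passing that limit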;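 note: firefly luciferase signal divided by Alamar Blue viability fluorescence both relative to DMSO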
# * hit, by the source's call; . = not tested or not shown; [ ] = another dose, or the depositor's remark. Compounds with a hit are over-represented: about 2.5% of the library has one in this group of screens.
SMILES,F508del corr,GAA850 FXN act,PAX8 inh HTS,HIV Env fusion,EWS-Fli inh
CC(C)(C)[C@@H]1CCC(=O)N(CC[C@H](Sc2ccc(Br)cc2)c2ccccc2)CC1,2,-2,24,67*,16
CC1(C(=O)NCc2ccco2)Cc2c(-c3ccccc3)ccnc2O1 (centres undefined),7,-5,10,-17,59*
CN(C)C(=O)C[C@@H]1C[C@@H]2c3cc(NC(=O)CC4CC4)ccc3O[C@@H]2[C@H](CO)O1,-2,.,-8,3[16.7 µM],1
CN(Cc1ccccc1)C1=CC(=[N+]2CCCC2)CC(C)(C)C1,4,-6,58,60*,24
C[C@H](CO)N1C[C@H](C)[C@@H](CN(C)S(=O)(=O)c2ccccc2)Oc2ccc(NC(=O)Nc3ccc4c(c3)OCO4)cc2CC1=O,0,.,.,-4[16.7 µM],-4
COc1ccc2oc(=O)c(C(=O)Nc3ccccc3O)cc2c1,-3,4,-11,-135,18
C[C@H]1CN([C@@H](C)CO)C(=O)c2ccccc2-c2ccccc2CO[C@H]1CN(C)Cc1ccc(F)cc1,0,.,15,73*[16.7 µM],-1
COC(=O)N(C)C[C@@H]1OCc2cn(nn2)CCCC(=O)N([C@@H](C)CO)C[C@@H]1C,3,.,-14,.,4
Cn1nnnc1Sc1ncnc2scc(-c3ccc(F)cc3)c12,.,-2,108*,83*,.
O=C1/C(=C/c2ccncc2)CCC/C1=C\c1ccncc1,-11,-16,71*,89*,71*
COc1cccc(C#Cc2ccc([C@@H]3[C@@H](CO)N(C(=O)C4CCCCC4)[C@H]3C#N)cc2)c1,4,.,70*,32[16.7 µM],14
C/C=C/c1ccc([C@@H]2[C@H](CO)N3C(=O)CN(C(=O)Nc4ccccc4F)C[C@@H]23)cc1,0,.,8,.,-2
CN(C)CC(=O)N1CC2(C1)[C@@H](c1ccccc1)[C@H](CO)N2C(=O)C1CC1,0,.,.,.,7
c1ccc2[nH]c(CCCCCc3nc4ccccc4[nH]3)nc2c1,-1,.,5,7,7
O=C1CN(S(=O)(=O)Cc2ccccc2)C[C@H]2[C@@H](c3ccc(C#Cc4ccccc4)cc3)[C@H](CO)N12,6,.,.,.,-6
Cc1occc1C(=O)N/N=C/c1c(O)ccc2ccccc12,10*,-4,22,-5,-39
COc1cc(C2C3=C(COC3=O)Oc3cc4c(cc32)OCO4)ccc1OC(C)=O (centres undefined),4,-3,-4,-251,24
Cc1ccccc1-c1ccc2c(c1)O[C@H](CN(C)C(=O)Nc1ccc(C(F)(F)F)cc1)[C@H](C)CN([C@H](C)CO)S2(=O)=O,-6,.,83*,72*[16.7 µM],15
CC(C)(C)c1ccc(C(=O)NCCCN2CCN(CCCNC(=O)c3ccc(C(C)(C)C)cc3)CC2)cc1,.,1,70*,30,.
CCCCSc1nnc(CCCCCNC(=O)OC(C)(C)C)o1,.,-1,.,55*,.
Cc1ccc(NC(=O)c2c(C(F)(F)F)nn(C)c2SCc2cccc(C(F)(F)F)c2)cc1C,.,-1,-44,87*,.
CCS(=O)(=O)N1Cc2ccccc2CC1C(=O)Nc1ncc(C)s1 (centres undefined),1,0,-13,-23,-95
Cc1ccc(N2CCN(C(=O)c3[nH]c(C(F)(F)F)nc3-c3ccccc3)CC2)cc1,-1,.,-7,-6,-3
O=C1C(=Cc2ccncc2)CCCc2ccccc21,-2,0,17,24,-1
CO[C@H]1CN(C)C(=O)c2cc(NC(=O)C3CCC3)ccc2OC[C@H](C)N(Cc2ccncc2)C[C@@H]1C,-1,.,.,31[16.7 µM],2
SMILES,F508del corr,GAA850 FXN act,PAX8 inh HTS,HIV Env fusion,EWS-Fli inh
COC1=C(C)C(=O)C2=C(C1=O)C1C3CC4=C(C(=O)C(OC)=C(C)C4=O)C(CNC(=O)C(C)=O)N3C(C#N)C(C2)N1C (centres undefined),3,-15,106*,64*,32
COc1cccc(Nc2nnc(SCN3C(=O)c4ccccc4C3=O)s2)c1,0,2,84*,.,-14
CCN(CC)CCC(=O)Nc1cccc2c1C(=O)c1ccccc1C2=O,24*,2,-60,-52,34
C=CCn1c(SC(F)F)nc2scc(-c3ccco3)c2c1=O,2,6,82*,-22,13
C[C@H](CO)N1C[C@H](C)[C@H](CN(C)Cc2ccc(Cl)c(Cl)c2)Oc2ccc(N(C)C)cc2CC1=O,-3,.,13,-3[16.7 µM],6
CC1CN(C(=O)Nc2ccccc2)c2ccccc2-[n+]2ccsc21 (centres undefined),.,1,4,-47,.
C[C@H](CO)N1C[C@H](C)[C@H](CN(C)CC2CCCCC2)OCCCC[C@H](C)Oc2ccc(NS(=O)(=O)c3ccc(Cl)cc3)cc2C1=O,-1,.,29,9[16.7 µM],65*
COc1ccc2[nH]c3c(=O)n(/N=C/c4ccc(OC)c(CN5CCCC5)c4)c(C)nc3c2c1,1,0,-18,13,-3
COc1ccc(S(=O)(=O)Nc2ccc3c(c2)C(=O)N([C@@H](C)CO)C[C@H](C)[C@@H](CN(C)Cc2ccc(Cl)c(Cl)c2)OCCCC[C@H](C)O3)cc1,5,.,42,59*[16.7 µM],-3
CCCNC(=O)C[C@@H]1CC[C@@H]2[C@@H](COc3ccc(NC(=O)C4CCOCC4)cc3C(=O)N2C)O1,-1,.,-6,16[16.7 µM],4
CS(=O)(=O)N1CC(=O)N2[C@H](C1)[C@H](c1ccc(C#Cc3ccc(F)cc3)cc1)[C@@H]2CO,10*,.,10,.,-10
COc1ccc(-c2cccc(-c3cc(=O)oc4cc(OC)c(OC)c(OC)c34)c2)cc1,-1,2,12,50*,5
C[C@@H]1CN([C@@H](C)CO)C(=O)Cc2cc(NC(=O)CCCN(C)C)ccc2O[C@@H]1CN(C)S(=O)(=O)c1cccs1,-2,.,-14,2[16.7 µM],-18
Cc1noc(C)c1NC(=O)N(C)C[C@H]1Oc2c(NS(=O)(=O)c3ccc(Cl)cc3)cccc2C(=O)N([C@H](C)CO)C[C@H]1C,0,.,.,19[16.7 µM],-6
Cc1ccc(-c2ccc3c(c2)O[C@@H](CN(C)C(=O)Nc2ccccc2)[C@@H](C)CN([C@H](C)CO)S3(=O)=O)cc1,2,.,68*,29[16.7 µM],-19
CO[C@H]1CN(C)C(=O)c2cc(NC(=O)c3ccc(-c4ccccc4)cc3)ccc2OC[C@H](C)NC[C@@H]1C,1,.,28,.,58*
